High-throughput results (PubChem)
AmpC inh detg: inhibitors of E. coli AmpC beta-lactamase with detergent | P00811 | 370,000 compounds, 0.041% hits | AmpC hydrolysis of nitrocefin, absorbance 480 nm, 0.01% Triton | Potency, µM (titrated, usually from 114 µM), without a hit: top-dose activity change, negative = inhibition, actives largely listed as inhibitors;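 also: 0% = no-compound wells and -100% = no-enzyme wells; nearly all actives have a fitted effect of over 25% in size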
Target sequence (P00811 whole entry, looked up): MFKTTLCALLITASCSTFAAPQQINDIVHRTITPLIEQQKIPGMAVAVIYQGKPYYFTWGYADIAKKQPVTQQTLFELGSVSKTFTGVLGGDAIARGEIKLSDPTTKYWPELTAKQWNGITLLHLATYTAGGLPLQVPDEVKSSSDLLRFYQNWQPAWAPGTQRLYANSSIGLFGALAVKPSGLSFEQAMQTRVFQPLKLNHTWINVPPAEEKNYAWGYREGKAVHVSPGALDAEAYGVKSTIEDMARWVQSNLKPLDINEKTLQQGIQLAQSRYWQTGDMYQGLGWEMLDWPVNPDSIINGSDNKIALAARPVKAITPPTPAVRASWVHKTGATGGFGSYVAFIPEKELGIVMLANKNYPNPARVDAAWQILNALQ
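AmpC (5.3 nM in the dispensed reagent) in 20 mM phosphate pH 7.0 with 0.01% (detergent screen) or 0.0001% Triton X-100 was preincubated with compounds for 15 min at room temperature. Nitrocefin was then added from an 800 uM solution, and hydrolysis was followed at 480 nm.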
SARS PLpro yeast: blocks SARS-CoV papain-like protease in a yeast assay; S. cerevisiae expressing SARS-CoV PLpro, growth rescue; Potency, µM (top dose mostly 32.9 µM), inactives show top-dose activity, positive = growth rescue, most hits filed as activators; 330,000 compounds, 0.19% hits; calls by dose curve; also: 0% is about no effect; nearly all actives have a fitted effect of over 55% in size
AmpC no deterg: blocks E. coli AmpC beta-lactamase in detergent-free assay; 330,000 compounds, 0.52% hits; AmpC nitrocefin hydrolysis, absorbance 480 nm, 0.0001% Triton; Potency, µM (doses to about 57.1 µM), for inactives: top-dose activity change, negative = inhibition, hits mostly inhibitors; P00811;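 also: plate controls were no compound for no effect and no enzyme for full effect; nearly all actives have a fitted effect of over 20% in size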
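20 mM phosphate pH 7.0 + 0.01% (detergent screen) or 0.0001% Triton X-100; 5.3 nM AmpC reagent; cpd preinc 15 min RT; nitrocefin (800 uM stock) to start; A480 q20 s × 4 min; Activity was normalised to no-enzyme and no-compound control wells.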
Sm TGR block: S. mansoni TGR enzyme inhibition | Q962Y6 | purified TGR, DTNB reduction, TNB absorbance 405 nm | Potency, µM (titrated, usually from 114 µM), for the others: top-dose activity change, negative = inhibition, most hits filed as inhibitors | 360,000 compounds, 3% hits; also: % is scaled to controls: 0 for no effect and ±100 for the full control effect; nearly all actives have a fitted effect of over 60% in size
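Kinetic colorimetric format: TGR-catalysed, NADPH-driven DTNB reduction monitored via TNB absorbance. Enzyme dispensed at 20 nM; compound exposure 15 min at room temperature before reaction start.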
Tb PYK inh: inhibitors of Trypanosoma brucei pyruvate kinase. Q57TT1. Potency, µM (series often up to 76.8 µM), for inactives: at the highest dose activity, negative = inhibition, usual class: inhibitors. AID 624173. TbPYK enzyme, Kinase-Glo Plus ATP luminescence, 45 min. 410,000 compounds, 0.12% hits; also: % is scaled to controls: 0 for no effect and ±100 for the full control effect; nearly all actives have a fitted effect of over 50% in size
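Glycolytic pyruvate kinase of T. brucei was incubated with substrate, test compound and 130 uM ADP for 45 minutes at room temperature. Luminescent Kinase-Glo Plus signal was measured after 10 minutes.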
RE007 growth inh: less growth of the S. pombe RE007 Vpr strain; Potency, µM (top dose mostly 92.2 µM), inactives show at the highest dose activity change, negative = less growth, hits mostly inhibitors; 360,000 compounds, 0.21% hits; S. pombe RE007 Vpr strain, BacTiter-Glo ATP luminescence, 24 h; active = well fitted falling curve with a large enough effect; inconclusive = small, poorly fitted or top-dose-only effect; inactive = no such curve, though single readings can be large or run the other way; also: % is scaled to controls: 0 for no effect and ±100 for the full control effect; nearly all actives have a fitted effect of over 50% in size
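Fission yeast strain RE007, carrying one chromosomally integrated HIV-1 vpr copy, was seeded at OD 0.01 in PMG+AL medium with 23 nL pinned compound. After 24 h at 30 °C and 99% humidity, viability was read by BacTiter-Glo luminescence.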
Numbers without * were called inactive; ? = inconclusive; / = not tested or not shown. This is a sample that favours compounds with a hit; in the whole collection about 3.3% have one here. Unless noted, calls follow the shape of the dose curve; as a rule, active = well fitted curve in the direction sought with a large enough effect; inconclusive = small, poorly fitted or top-dose-only effect, or another doubt; inactive = no such curve, though single readings can be large; an effect the other way counts as inactive or inconclusive. Potency is read from the fitted curve at half-maximal effect.

SMILES	AmpC inh detg	SARS PLpro yeast	AmpC no deterg	Sm TGR block	Tb PYK inh	RE007 growth inh
Cc1noc2ncnc(N3CCCC(C(=O)NC(C)C)C3)c12 (stereo not given)	1%	/	/	-2%	-5%	/
COc1cc(C2CC(=O)Nc3ccc4ccccc4c32)ccc1OC(=O)C(C)C (stereo not given)	23%	/	/	-3%	-2%	/
O=C(COC(=O)C1CC(=O)N(Cc2ccco2)C1)c1ccc(OC(=O)c2ccco2)cc1 (stereo not given)	?	-9%	78%	11µM*	-6%	6%
CCOC(=O)c1ccc(-n2c(CN3CCN(CC)CC3)nc3ccc([N+](=O)[O-])cc3c2=O)cc1	-1%	3%	-27%	-36%	0%	6%
Cc1cccc(NC(=O)C(=O)NCCc2csc(-c3ccc(C(F)(F)F)cc3)n2)c1C	2%	/	/	?	1%	/
COc1ccc(C(=O)C2CCCN(Cc3c(C)[nH]c4ccccc34)C2)c(OC)c1 (stereo not given)	-7%	-1%	18%	35µM*	/	/
N#CCc1nc(C(c2ccccc2)c2ccccc2)no1	-6%	2%	18µM*	-7%	2%	-6%
O=C(NCc1ccco1)c1ccc(Cn2cc([N+](=O)[O-])cn2)o1	-15%	0%	-24%	51%	-4%	7%
CCOC(=O)c1c(O)c(O)c(C(=O)OCC)n1-c1ccccc1	3%	2%	-24%	40µM*	-10%	-12%
N#Cc1ccccc1NC(=O)Cn1cnc2onc(-c3cccc(F)c3)c2c1=O	18%	/	/	-1%	2%	/
CCN(CC)CCCn1c2c(c(SCC(=O)Nc3cccc(C(C)=O)c3)nc1=O)CCC2	2%	-1%	3%	-10%	-3%	10%
O=C(/C=C/c1ccc([N+](=O)[O-])cc1)/C=C/c1ccco1	-11%	-23%	20µM*	4.5µM*	/	/
COc1ccc(C(CNC(=O)c2cc(C)oc2C)N2CCOCC2)cc1 (stereo not given)	-4%	-9%	10%	28µM*	0%	12%
CCCCN(C)CCNC(=O)Cn1c(=O)sc2ccccc21	?	4%	-10%	-4%	6%	-5%
COc1ccccc1N1CSC2=C(C#N)C(c3ccc(SC)cc3)CC(=O)N2C1 (stereo not given)	?	5%	-53%	?	18µM*	-5%
COc1cccc(C2CC(=O)N3CN(c4cccc(Cl)c4C)CSC3=C2C#N)c1OC (stereo not given)	?	2%	71%	0%	?	-4%
O=C(NC(n1ccc(=O)[nH]c1=O)C(Cl)(Cl)Cl)C12CC3CC(CC(C3)C1)C2 (stereo not given)	-11%	?	-29%	40µM*	-4%	-19%
O=C1CSC(=S)N1N=Cc1ccc(Cl)cc1Cl	/	/	/	/	-5%	-7%
N#CC1=C2SCN(C3CCCCC3)CN2C(=O)CC1c1ccc(Cl)cc1 (stereo not given)	1%	/	/	7.9µM*	?	/
COc1ccc(-c2nc(CS(=O)CC(=O)NC3CCCCC3)c(C)o2)cc1OC (stereo not given)	2%	-2%	25%	35µM*	-1%	-1%
COc1ccc(-c2nc3ccc(C4=C(C)CC(=O)NN4)cc3[nH]2)cc1	/	/	/	/	3%	/
Cc1cc(C)nc(SCc2nnc(SCC(=O)Nc3ccc(C)c(C)c3)n2Cc2ccco2)n1	2%	2%	96%	?	2%	5%
COC1=C/C(=C/c2c(N)n3c(nc2=O)sc2cc(S(C)(=O)=O)ccc23)C=CC1=O	4%	2%	-42%	-5%	2%	-10%
